Screening data from PubChem BioAssay.
The list is a sample of the results.
aSyn 5UTR act: Activators working through SNCA 5'UTR binding (MLPCN); alpha-synuclein 5'UTR reporter, activators screen; activity score, % (tested at 7.5 µM), hits read low; 7.1% of 300,000 active; in the data active = activity score below about -60%
Each line names hits and unclear results; the compound was inactive in the other large screens.

Cc1cccc(NC(=O)Cn2nnc3ccccc32)c1	aSyn 5UTR act -103.7
Cc1ccc(NC(=O)NC(=O)N(c2ccccc2)S(C)(=O)=O)cc1	aSyn 5UTR act -93.0
COc1ccc(C)cc1NC(=O)CCc1c(C)nn(-c2ccc(N3CCCCC3)nn2)c1C	aSyn 5UTR act -95
CCCOc1ccc(/C=C/C(=O)Nc2ccc([N+](=O)[O-])cc2)cc1	none
Cn1c(SCc2nc3ccccc3s2)nnc1-c1cccs1	aSyn 5UTR act -67
Cc1cc(NC(=O)c2ccc(Cl)cc2)no1	aSyn 5UTR act -107
Cc1nc(/N=C(\N)NC(=O)c2ccccc2)nc2ccccc12	aSyn 5UTR act -292.2
Cc1c(-c2ccccc2)nnn1-c1ccc(F)cc1F	aSyn 5UTR act -93.1
O=C(Nc1ccc2c(c1)OCO2)c1c(Cl)nc2sccn12	aSyn 5UTR act -205
CCOC(=O)C1CCCN(C(=O)CCc2nnc(-c3ccc(C(C)=O)s3)o2)C1 (configuration not stated)	aSyn 5UTR act -134
O=C(Nc1ccncc1)c1ccc2ccccc2c1	aSyn 5UTR act -135
O=C(Nc1ccc(N2CCCC2)cc1)c1cccc(Cl)c1Cl	aSyn 5UTR act -100
CC(C)C1Oc2ccccc2C(=O)N(CC(=O)c2ccc3c(c2)OCCO3)C1=O (configuration not stated)	aSyn 5UTR act -224
CC(C)(C)C1CCC(=O)N(CCSc2ccccc2)CC1 (configuration not stated)	aSyn 5UTR act -145
CN(C)c1ccc(/C=N/NC(=O)c2ccccc2)cc1	aSyn 5UTR act -120
C/C(=N/NC(=O)c1cccc(N2CCCC2=O)c1)c1ccncc1	aSyn 5UTR act -166
COc1ccc(C2CC(c3ccccc3OC(=O)/C=C/c3ccccc3)=NN2C(C)=O)cc1 (configuration not stated)	aSyn 5UTR act -69
CC(=O)c1cccc(NC(=O)c2ccc(-c3ccccc3[N+](=O)[O-])o2)c1	aSyn 5UTR act -238
O=C(Nc1nc(COc2ccccc2)cs1)C1CCC1	aSyn 5UTR act -103
CC1=NNC(=O)/C1=C\c1cn(-c2ccccc2)nc1-c1ccc(Cl)cc1	none
O=C(Oc1c(CN2CCOCC2)cc(Cl)c2cccnc12)c1cccs1	none
Cc1ccc(C(=O)N/N=C\c2ccccc2[N+](=O)[O-])cn1	aSyn 5UTR act -111
CCCCCc1ccc(-c2cn(Cc3ccc(C(=O)c4ccccc4)cc3)nn2)cc1	aSyn 5UTR act -138
C=CCN1C(=O)c2cccc3c(N4CCCCC4)ccc(c23)C1=O	aSyn 5UTR act -66
Nc1ccc(N2CCCCC2)cc1N1CCCCC1	none
CC/C(=N\NC(=O)c1c[nH]c2ccccc12)c1cccs1	aSyn 5UTR act -122
Cc1ccc(C)c(NC(=S)NNC(=O)c2csc(C(C)C)c2)c1	aSyn 5UTR act -99.6
Nc1nc(CCOc2ccc(F)cc2)cs1	aSyn 5UTR act -112
CCOc1ccccc1-c1nc(-c2ccc(NC(=O)c3ccc(Br)o3)cc2)no1	aSyn 5UTR act -135.9
O=C(Nc1ccccc1F)c1ccc(C(=O)c2ccccc2)cc1	aSyn 5UTR act -100.1
COc1ccc(-c2nnc(SC(C)C(=O)Nc3ccc4c(c3)OCCO4)o2)cc1 (configuration not stated)	aSyn 5UTR act -101
Cc1cc(C(=O)N/N=C/c2cc(Br)cc(Br)c2OC(=O)c2cccc(F)c2)n[nH]1	none
O=C(Nc1nc2ccc(Cl)cc2s1)[C@@H]1CCCN1C(=O)c1cccs1	aSyn 5UTR act -92.1
Cc1cccc(N=CC=C2OC(C)(C)C(C)(C)O2)c1	aSyn 5UTR act -81
CCOC(=O)C1CCCN(C(=O)c2cc3cc4ccc(OC)cc4nc3o2)C1 (configuration not stated)	aSyn 5UTR act -100.7
COc1ccc2nc(-n3c(O)c(C4=c5ccccc5=NC4=O)[nH]c3=S)sc2c1	aSyn 5UTR act -74
N#Cc1c(NC(=O)c2ccc([N+](=O)[O-])o2)sc2c1CCC2	aSyn 5UTR act -107
N/C(=N\OC(=O)c1cccc([N+](=O)[O-])c1)c1cccnc1	aSyn 5UTR act -189
CC(C)c1ccc(-c2nnc(N)s2)cc1	aSyn 5UTR act -102
COc1cccc(/C=N/NC(=S)Nc2cccc(C(=O)O)c2)c1O	none
CC1CCC(NC(=O)C(=O)Nc2ccc3c(c2)OCO3)CC1 (configuration not stated)	aSyn 5UTR act -114
O=C(CSc1nc2ccccc2[nH]1)c1ccc2c(c1)OCO2	aSyn 5UTR act -139.9
CCOC(=O)c1c(C)nc2sc(C(=O)Nc3ccc(C(C)=O)cc3)c(N)c2c1-c1ccc(OC)cc1	aSyn 5UTR act -90
Cc1cc(-c2nc(-c3ccc(C(C)(C)C)cc3)no2)no1	aSyn 5UTR act -171
Cc1ccnc(NC(=O)c2ccccc2NC(=O)c2ccc(Cl)cc2Cl)c1	none
O=C(CSc1cccc[n+]1[O-])c1cc2ccccc2o1	aSyn 5UTR act -101
CCN(CC)c1ccc2c(c1)OC(N)=C(C#N)C2c1cccnc1 (configuration not stated)	none
Cc1onc(-c2c(Cl)cccc2Cl)c1C(=O)Nc1nc(C(C)(C)C)cs1	none
Cc1cccc(NC(=S)NNC(=O)c2csc(C)c2)c1	aSyn 5UTR act -77
Cc1cc(N)n2ncc(-c3ccccc3)c2n1	aSyn 5UTR act -149
NNc1nc2ccc(Cl)cc2s1	aSyn 5UTR act -139.7
O=C(N/N=C/c1cccc(Cl)c1)c1c(O)c2c([nH]c1=O)CCCC2	aSyn 5UTR act -99.9
CCCCCOc1ccc(NC(=O)C(=O)NCCCn2ccnc2)cc1	none
Clc1ccc(-n2ncc3c(NCc4cccnc4)ncnc32)cc1Cl	aSyn 5UTR act -87
CCCCOC(=O)Nc1nnc(C(C)C)s1	aSyn 5UTR act -127
Cc1ccc(-c2csc(NC(=O)c3ccno3)n2)cc1	aSyn 5UTR act -128
COc1ccccc1/C=C/C(=O)Nc1ccc2c(c1)OCCO2	aSyn 5UTR act -145.5
CC1=NN(C(N)=S)C(=O)C1N=Nc1cccc([N+](=O)[O-])c1 (configuration not stated)	aSyn 5UTR act -121
CCS(=O)(=O)N1CCCC(c2nc(-c3cccc(OC)c3)no2)C1 (configuration not stated)	aSyn 5UTR act -102.3
O=C(Nc1ccc2c(c1)nc1n2CCOC1)c1ccco1	aSyn 5UTR act -66
CC(=O)c1ccc(NC(=O)Nc2ccc(Cl)cc2)cc1	aSyn 5UTR act -192.6
CCSc1nnc(Nc2ccccc2)s1	aSyn 5UTR act -99
N#Cc1nc(-c2cccc3ccccc23)oc1N1CCCCC1	aSyn 5UTR act -155
Cc1ccc(NC(=O)c2ccccc2F)nc1	aSyn 5UTR act -88
COc1ccccc1OCc1cc(-c2ccccc2)no1	aSyn 5UTR act -224
CCCCNC(=O)c1nnn(-c2ccccc2)c1N	aSyn 5UTR act -140
CCCSc1nnc(NC(=O)Nc2ccccc2OC)s1	aSyn 5UTR act -143.6
CC(C)(C)OC(=O)N/N=C\c1ccc(OC(=O)c2cccs2)cc1	aSyn 5UTR act -91
CN(C)/C=N/C(=S)Nc1ccc(Cl)c(Cl)c1	aSyn 5UTR act -66
CCCCOC(=O)Nc1cccc(Cl)c1C	aSyn 5UTR act -104
Cc1ccc(-c2nn(-c3ccccc3)cc2CO)o1	aSyn 5UTR act -82
CCCCNc1nc(N)nc(-c2cc(Cl)ccc2O)n1	aSyn 5UTR act -67
NS(=O)(=O)c1ccc(NC(=O)/C=C/c2cccc(Cl)c2)cc1	aSyn 5UTR act -81
Cc1nnc(NC(=O)c2oc3ccccc3c2C)s1	aSyn 5UTR act -83
CC(C)C(=O)N1CCN(c2nc3ccc(Cl)cc3s2)CC1	aSyn 5UTR act -140
COc1ccc(C(=O)Nc2cccc(-c3ccc(N4CCOCC4)nn3)c2)cc1OC	aSyn 5UTR act -70
